Assay [1] in a line: APR_HepG2_CellCycleArrest_24hr: Apredica 24-hour HepG2 Assay for Cell Cycle Arrest (AID 2282905).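 Also: cell cycle arrest scored as ratio of 2N to 4N nuclear DNA content.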 Conditions: imaging, actives raise or lower the signal. In short, it runs like this:
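Cell cycle arrest is scored from nuclear DNA content measured by high-content imaging of Hoechst 33342-stained HepG2 cells following 24-hour treatment at ten concentrations up to 200 uM, with DMSO as baseline.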

Assay [2] can be described thus: APR_HepG2_StressKinase_1hr: Apredica 1-hour HepG2 Assay for Stress Kinase (AID 2282906). Conditions: HepG2 stress kinase (phospho-c-Jun) imaging, actives raise or lower the signal. In short, it runs like this:
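HepG2 cells dosed 0.39-200 uM (0.5% DMSO) for 1 h, then formaldehyde-fixed. Stress kinase read by phospho-c-Jun immunofluorescence using high-content imaging; bidirectional fit vs DMSO.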

The nature of assay [3]: APR_HepG2_NuclearSize_24hr: Apredica 24-hour HepG2 Assay for Nuclear Size (AID 2282907). To be noted: high-content imaging, actives raise or lower the signal. In short, it runs like this: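 Compounds in DMSO (final 0.5%) were added to human HepG2 hepatoma cells at ten concentrations up to 200 uM for 24 hr. Fixed nuclei were stained with Hoechst 33342, and nuclear diameter was quantified from automated images.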

The nature of assay [4]: APR_HepG2_CellLoss_24hr: Apredica 24-hour HepG2 Assay for Cell Loss (AID 2282908).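 As to AC50: fit in both directions so a hit may be cell loss or gain.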 To be noted: high-content imaging. In short, it runs like this:
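Cell number is quantified by fluorescence imaging of Hoechst 33342-stained nuclei following dosing at 0.39–200 uM in 0.5% DMSO. Curves are fitted in both directions from the DMSO baseline.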

Assay [5] in a line: APR_HepG2_MitoticArrest_24hr: Apredica 24-hour HepG2 Assay for Mitotic Arrest (AID 2282910). Conditions: high-content imaging, actives raise or lower the signal. The method, boiled down:
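HepG2 human liver cells were exposed to compounds at 0.39–200 uM (10 concentrations, duplicate) in 0.5% v/v DMSO for 24 hr, then fixed and immunostained for phospho-histone H3 with Hoechst 33342. Mitotic arrest came from HCS fluorescent imaging, fitted bidirectionally against DMSO.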

Assay [6] can be described thus: APR_HepG2_MitoMembPot_24hr: Apredica 24-hour HepG2 Assay for Mitochondrial Membrane Potential (AID 2282911). To be noted: imaging, actives raise or lower the signal. The method, boiled down:
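HepG2 human liver cells were exposed 24 hr to compounds at 0.39–200 uM (final DMSO 0.5% v/v) in duplicate. MitoTracker Red CMXRos (250 nM, 30 min) was loaded before formaldehyde fixation; fluorescence was imaged by ArrayScan HCS and fitted bidirectionally versus DMSO.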

Assay [7] can be described thus: APR_HepG2_MitoMass_24hr: Apredica 24-hour HepG2 Assay for Mitochondrial Mass (AID 2282912). Conditions: high-content imaging, actives raise or lower the signal. The method, boiled down:
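The liver line HepG2 was dosed in duplicate across a 0.39–200 uM series, with final DMSO held at 0.5% v/v, and harvested at 24 hr. High-content imaging measured mitochondrial dye staining.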

Assay [8] is described as follows: APR_HepG2_p53Act_24hr: Apredica 24-hour HepG2 Assay for p53 Activation (AID 2282913).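 Also: p53 protein immunofluorescence averaged per cell in HepG2 with Hoechst nuclei.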 Conditions: high-content imaging, actives raise or lower the signal. In short, it runs like this:
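HepG2 cells exposed 24 hr to compounds at 0.39–200 uM (10 concentrations, duplicate), final DMSO 0.5% v/v. After formaldehyde fixation and Triton permeabilization, p53 was immunolabeled (sheep anti-p53, Cy5 secondary) with Hoechst 33342 nuclear counterstain, then imaged by high-content fluorescence microscopy.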

The nature of assay [9]: APR_HepG2_CellCycleArrest_72hr: Apredica 72-hour HepG2 Assay for Cell Cycle Arrest (AID 2282914). To be noted: high-content imaging, actives raise or lower the signal. The method, boiled down:
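HepG2 cells were exposed to compounds at 0.39–200 uM (0.5% v/v DMSO final, duplicates) for 72 hr, fixed in 3.7% formaldehyde, permeabilized and stained with Hoechst 33342. Nuclear DNA content was quantified by high-content imaging; gain or loss of signal was fitted bidirectionally against DMSO.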

Assay [10] is described as follows: APR_HepG2_P-H2AX_72hr: Apredica 72-hour HepG2 Assay for H2AX Phosphorylation (AID 2282916).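 Also: phospho-histone H2A.x immunostain intensity per cell marking DNA damage.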 To be noted: imaging, actives raise or lower the signal. The method, boiled down:
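Following 72 hr treatment with 0.39–200 uM compound, HepG2 cells were formaldehyde-fixed, permeabilized and stained for phospho-H2A.x; signal was measured by high-content imaging and fitted bidirectionally against DMSO controls.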

A short description of assay [11]: APR_HepG2_MitoticArrest_72hr: Apredica 72-hour HepG2 Assay for Mitotic Arrest (AID 2282918). Conditions: high-content imaging, actives raise or lower the signal. In short, it runs like this: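 HepG2 cells were exposed for 72 hr to compound at 0.39–200 uM (10 concentrations, duplicate) in 0.5% v/v DMSO, fixed in 3.7% formaldehyde, immunostained for phospho-histone H3 with Hoechst 33342 and imaged by high-content fluorescence; bidirectional fits versus DMSO.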

Assay [12] is described as follows: APR_HepG2_MicrotubuleCSK_72hr: Apredica 72-hour HepG2 Assay for Microtubule CSK Stabilty (AID 2282919). To be noted: HepG2 microtubule cytoskeleton, high-content imaging, actives raise or lower the signal. The method, boiled down: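 HepG2 human liver cells were dosed for 72 h at ten concentrations from 0.39 to 200 uM in duplicate (0.5% v/v DMSO final). Fixed, permeabilized cells were immunostained for alpha-tubulin (Cy5) with a Hoechst counterstain and imaged at 20x.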

Assay [13] is described as follows: APR_HepG2_P-H2AX_24hr: Apredica 24-hour HepG2 Assay for H2AX Phosphorylation (AID 2282920). To be noted: high-content imaging, actives raise or lower the signal. In short, it runs like this:
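HepG2 human liver cells were exposed for 24 hr to compounds at 0.39–200 uM in duplicate, with 0.5% v/v DMSO final. Fixed cells were immunostained for phospho-histone H2A.x plus Hoechst 33342, imaged by HCS fluorescence, and fitted bidirectionally against DMSO.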

Assay [14] in a line: APR_HepG2_StressKinase_72hr: Apredica 72-hour HepG2 Assay for Stress Kinase (AID 2282921). To be noted: HepG2 stress kinase (phospho-c-Jun) imaging, actives raise or lower the signal. In short, it runs like this:
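Fluorescence intensity of Cy3-tagged anti-phospho-c-Jun antibody, quantified per cell from Hoechst-defined nuclei across six images per well, served as the read-out following 72 h exposure (0.39–200 uM, 0.5% v/v DMSO).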

A short description of assay [15]: APR_HepG2_StressKinase_24hr: Apredica 24-hour HepG2 Assay for Stress Kinase (AID 2282922). Conditions: HepG2 stress kinase (phospho-c-Jun) imaging, actives raise or lower the signal. The method, boiled down:
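HepG2 cells exposed 24 hr to compound at 0.39–200 uM (10 concentrations, duplicate), 0.5% v/v DMSO final. Fixed in 3.7% formaldehyde, permeabilized with Triton X-100, immunolabeled for phospho-c-Jun with Hoechst 33342; HCS fluorescence imaging, bidirectional fit versus DMSO.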

Assay [16] in a line: APR_HepG2_p53Act_72hr: Apredica 72-hour HepG2 Assay for p53 Activation (AID 2282923).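 Also: average cellular p53 protein immunofluorescence intensity in HepG2 cells.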 To be noted: high-content imaging, actives raise or lower the signal. In short, it runs like this: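 HepG2 monolayers receive test compounds in duplicate at ten concentrations (0.39 through 200 uM) for 72 hr. They are then formaldehyde-fixed, antibody-labelled for p53, Hoechst-stained and imaged, with activity fitted bidirectionally versus DMSO.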

Assay [17] can be described thus: APR_HepG2_MitoMass_72hr: Apredica 72-hour HepG2 Assay for Mitochondrial Mass (AID 2282924).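 Also: MitoTracker Red CMXRos stain intensity per cell imaged as mitochondrial mass.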 To be noted: high-content imaging, actives raise or lower the signal. In short, it runs like this: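 HepG2 cells were exposed for 72 hr to compounds at 0.39–200 uM (ten concentrations, duplicate, 0.5% v/v DMSO final). Live cells were stained with 250 nM MitoTracker Red CMXRos for 30 min, then fixed in 3.7% formaldehyde and imaged by HCS fluorescence.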

Assay [18] in a line: APR_HepG2_CellLoss_72hr: Apredica 72-hour HepG2 Assay for Cell Loss (AID 2282915). To be noted: high-content imaging. The method, boiled down: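 HepG2 cells were exposed for 72 hr to compounds at 0.39–200 uM (ten concentrations, duplicate) in 0.5% v/v final DMSO. Nuclei were stained with Hoechst 33342 after 3.7% formaldehyde fixation, imaged at 20x, and counted; fits bidirectional versus DMSO.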

Assay [19] is described as follows: APR_HepG2_MitoMembPot_72hr: Apredica 72-hour HepG2 Assay for Mitochondrial Membrane Potential (AID 2282917). To be noted: imaging, actives raise or lower the signal. In short, it runs like this:
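HepG2 cells exposed 72 h to compounds at 0.39–200 uM (0.5% v/v DMSO, duplicates); MitoTracker Red CMXRos 250 nM loaded 30 min before 3.7% formaldehyde fixation, imaged by HCS fluorescence. Bidirectional fit versus DMSO.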

Assay [20] can be described thus: APR_HepG2_MicrotubuleCSK_24hr: Apredica 24-hour HepG2 Assay for Microtubule CSK Stabilty (AID 2282909). Conditions: HepG2 microtubule cytoskeleton imaging, actives raise or lower the signal. The method, boiled down:
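Steps: dose HepG2 for 24 h (0.39–200 uM, 0.5% DMSO); fix 30 min in 3.7% formaldehyde at room temperature; permeabilize; stain alpha-tubulin 60 min; image microtubule cytoskeleton at 20x. Signal change fitted in both directions relative to DMSO.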

Activity calls are given as the source filed them. The calls were made as follows: active = hit-call score of the fitted dose curve at least 0.9, where 1 is the maximum; inactive = score below 0.9.

By AC50 is commonly meant the midpoint of the concentration-response curve, whichever way the signal moves. Consider `COC(=O)CSc1cc(N=c2sc(=O)n3n2CCCC3)c(F)cc1Cl`, for which the molecule was classed as inactive in assay [1], in assay [2], in assay [3], in assay [5], in assay [6] and in assay [7]. In addition, the result in assay [8], in [9], in assay [10], in assay [11], in assay [12] and in [13] was inactive. Besides, the molecule was classed as inactive in assay [14], in [15], in assay [16] and in [17]. Moreover, the AC50 in [4] is 103 µM (active).
On to `CC(=O)S[C@@H]1CC2=CC(=O)CC[C@]2(C)[C@H]2CC[C@@]3(C)[C@@H](CC[C@@]34CCC(=O)O4)[C@H]12`, for which the AC50 in assay [1] is 37.4 µM (active); in [4], 54.6 µM (active); in [5], 30.2 µM (active); in assay [6], 82.3 µM (active); in assay [7], 29.1 µM (active); in assay [8] it was 54.7 µM (active). The AC50 is 44.1 µM (active) in [9]; 35 µM (active) in [10]; 53.6 µM (active) in assay [11]; 46.4 µM (active) in assay [13]; 48.6 µM (active) in assay [15]; 40.3 µM (active) in [16]. For the same molecule, the AC50 in assay [17] was 96.8 µM (active). Further, the molecule was called inactive in [3] and in [12].
As for `C[C@]12C[C@H](O)[C@H]3[C@@H](CCC4=CC(=O)CC[C@@]43C)[C@@H]1CC[C@@H]2C(=O)CO`, the AC50 is 114 µM (active) in assay [1]; 109 µM (active) in assay [3]; 65.3 µM (active) in [4]; 82.9 µM (active) in [6]; 86.2 µM (active) in assay [8]; 32.9 µM (active) in assay [18]. Further, the AC50 in [10] was 34.5 µM (active); in assay [19], 120 µM (active); in assay [11], 86.1 µM (active); in [13], 96.6 µM (active); in assay [17], 148 µM (active). Besides, the molecule was called inactive in assay [5], in assay [7], in assay [9], in assay [12], in [15] and in assay [16].
For `C[C@]12CC[C@@H]3c4ccc(O)cc4C[C@@H](CCCCCCCCCS(=O)CCCC(F)(F)C(F)(F)F)[C@H]3[C@@H]1CC[C@@H]2O` (stereo not given in full), the call in assay [1], in [3], in assay [4], in assay [20], in [5] and in assay [6] was inactive. Further, the result in assay [7], in assay [8], in assay [9], in assay [10], in [11] and in assay [12] was inactive. Moreover, the outcome in assay [13], in assay [15], in [16] and in [17] was inactive.
For the molecule `CCCCC(CC)COC(=O)c1ccccc1C(=O)O` (stereo not given), the molecule was called inactive in [1], in [2], in assay [3], in assay [4], in [5] and in assay [6]. Further, the call in assay [7], in assay [8], in assay [9], in assay [10], in assay [19] and in assay [11] was inactive. Moreover, the call in assay [12], in [13], in assay [15], in assay [16] and in [17] was inactive.
For `Cc1nn(C)c(Oc2ccccc2)c1C=NOCc1ccc(C(=O)OC(C)(C)C)cc1`, the AC50 in assay [1] is 29.9 µM (active); in [4] it was 6.62 µM (active); in [9], 19.8 µM (active); in [11] it was 40.3 µM (active); in assay [12] it was 21.2 µM (active). The call in assay [2], in assay [3], in [5], in assay [6], in [7] and in assay [8] was inactive. For the same molecule, the molecule was called inactive in assay [10], in assay [13], in assay [15], in assay [16] and in assay [17].
In the case of `COc1c(Cl)ccc(Cl)c1C(=O)O`, the molecule was called inactive in assay [1], in assay [2], in assay [3], in [4], in [5] and in assay [6]. For the same molecule, the result in assay [7], in assay [9], in assay [18], in assay [10], in assay [19] and in assay [11] was inactive. Besides, the call in assay [12], in [13], in [14], in assay [15] and in assay [17] was inactive.

The values above are taken from PubChem BioAssay (EPA / NIEHS).
